Data on 114 compounds can be found in ChEMBL document CHEMBL4513216, “Probing the Open Global Health Chemical Diversity Library for Multistage-Active Starting Points for Next-Generation Antimalarials” (ACS Infect Dis, 2020).

Structures are written as SMILES. Out of some 69,000 compounds screened, about 8,600 (12%) showed an effect of 50% or more. What follows is part of a selection rich in strong results, with near analogues and random picks from the rest.

This assay relates to Plasmodium berghei. The assay can be described thus: Screen against P. berghei liver stage (PbLuc), transformed with Luciferase, at 10uM. The format is functional, HepG2. The note with it: tested at 10 uM.
Take `O=C(O)[C@@H]1CN(C(=O)CSCC2CC2)C[C@H]1c1ccncc1`: the INHIBITION is -8.7%.
Then `CC(NC(=O)CCc1cccs1)c1nnc2n1CCCCC2` (centres undefined), with -29.1%.
Then `CCc1ccc(CN2CCN(CCOC)[C@@H]3CS(=O)(=O)C[C@@H]32)cc1`, with 39.4%; and `O=C(Cc1cccc(F)c1)N1CCc2ncnc(NC3CCC3)c2CC1`, with 53%; and `Cn1cc(C2CN(C(=O)Cc3coc(-c4ccccc4)n3)CCO2)cn1` (centres undefined), with 53.9%.
The value for `COc1ccc(C2=Nn3c(CN)nnc3-c3ccccc3C2)cc1` was 64%; that for `Cc1ccc(N2CCC3(CCN(C(=O)c4ccsc4)C3)CC2)nn1` was 36.4%.
As for `COc1ccc(NC(=O)N(C)Cc2ccsc2)cn1`, the INHIBITION worked out at 17.4%.
The value for `Cc1noc2nc(C3CCCN(Cc4ccncc4)C3)cc(C(F)F)c12` (centres undefined) was 34%; that for `CC1=N[C@@]2(CC[C@@H]3CN(Cc4ccccc4)C[C@@H]32)C(=O)N1CC1CC1` was -13.4%.
The value for `Cn1cc(CN2CCC[C@]3(C[C@H](Oc4ncccc4F)CO3)C2)cn1` was 31.5%; that for `O=C1CNc2ncnc(N3CCN(Cc4ccccc4F)CC3)c2N1` was 39.1%.
The value for `CC1c2ncc(COCC3CCOCC3)n2CCN1Cc1cccnc1` (centres undefined) was 12.1%; that for `Cc1cc(C)n(-c2ccc(C(=O)NCC(c3cccs3)N(C)C)cc2)n1` (centres undefined) was 30%; that for `CSc1ccc(CCN2CCN([C@H]3CCCC[C@@H]3O)CC2)cc1` was 25.1%.
On to `c1cn2c(n1)CN(CC1CC1)CC(CN1CCOCC1)C2` (centres undefined), for which the INHIBITION is 42.1%.
In the case of `Cc1oc(-c2cccs2)nc1C(=O)N(C)C1(C#N)CCC1`, the INHIBITION amounted to -11.6%.
Then `C[C@H](O)CNc1cc(-c2ccncc2)ncn1`, with 54.5%; and `O=C1N(CC2CCCC2)CCC12CCN(c1ncc(F)cn1)CC2`, with 8.74%.
The value for `Oc1cccc(CNCC2CCCO2)c1` (centres undefined) was 35.5%.
Turning to `Cc1[nH]ccc1C(=O)Nc1cccc(CN2CCC(O)CC2)c1`, the INHIBITION stood at -4.74%.
Consider `CN(Cc1nnnn1C1CC1)CC1COc2ccccc2O1` (centres undefined), for which the INHIBITION was determined as 17.5%.
Turning to `CC(C)n1ccnc1CN1CCCN(C(=O)c2cnc[nH]2)CC1`, the INHIBITION was 46.3%.
The value for `c1cnc(-c2nc(CN3CCC(c4ccn[nH]4)CC3)cs2)nc1` was 12.8%; that for `Cc1ccc(CN2CC[C@H]3OCC[C@@]3(C(=O)N3CCCO3)C2)o1` was 0.618%.
Then `COCCNC(=O)[C@H]1CN(Cc2csc(C)n2)C[C@H]2OCC[C@@H]12`, with 24.9%; and `COc1ccc(COCC(O)CNC(=O)c2cccc(OC)c2)cc1` (centres undefined), with 23.5%; and `COCCNC(=O)c1cc(S(=O)(=O)N2CCCC2)cs1`, with 10.3%.
Then `COc1ccccc1CN(C)C(=O)CN1CC(n2nc(C)cc2C)C1`, with 89.4%; and `CC(c1ccc2c(c1)OCCO2)N(C)C(=O)c1ccnnc1` (centres undefined), with -4.21%; and `CCS(=O)(=O)N1CC[C@H]2OCC[C@@]2(c2nnc(C)o2)C1`, with 34.6%.
As to `CC(C)C1SCC(=O)Nc2c1c(O)nn2C1CCCC1` (centres undefined), the INHIBITION is listed as 1.04%.
Consider `Cc1cccc(CNC2(CCO)CCOCC2)c1C`, for which the INHIBITION worked out at 27.3%.
On to `CN(C)CCCN(CCC#N)C(=O)Nc1ccc2[nH]ccc2c1`, for which the INHIBITION worked out at 35.9%.
The value for `O=C(Nc1ccc(N2CCCCC2)nc1)N1CCc2sccc2C1` was -10.8%; that for `CC(C)NCc1cc2n(n1)CCN(C1CCCCC1)C2` was 14.9%.
The value for `CCCNC(=O)c1sccc1N(C)S(=O)(=O)c1ccc(Cl)cc1` was 23.7%; that for `Cc1nn(C)c2nc(N(CCOc3ccccc3)CC3CCCO3)sc12` (centres undefined) was 85.9%; that for `Cc1cc(CN(CCCO)c2ccccc2)on1` was 56.5%.
Consider `Cc1nc(NCCC23CCCN2CCC3)cc(C2CCCNC2)n1` (centres undefined), for which the INHIBITION was -59.5%.
Then `c1cncc(-c2ccc3c(c2)CCC32CCNCC2)c1`, with 57.1%; and `CCOc1cc(CNCCCn2ccnc2)cc(Cl)c1OCC`, with 58.1%; and `COc1cc(C)nc(N2CCN(C(=O)c3cccc(C#N)c3)CC2)n1`, with 8.64%.
For `CCC1CN(CCCO)c2ccccc2O1` (centres undefined), the INHIBITION stood at 29.8%.
Consider `COC(=O)N1CCC(CNC(=O)C2CC2)CC1`, for which the INHIBITION came out at -10.8%.
Then `CS(=O)(=O)CCCN1CCSCC1c1ccc(Cl)cc1` (centres undefined), with 31.9%; and `CCOCCCNC(=O)C1CCC(=O)N(CCc2ccc(Cl)cc2)C1` (centres undefined), with 16.3%.
Then `CSc1ccccc1NC(=O)N1C[C@@H](N(C)C)[C@H](c2ccc(C)cc2)C1`, with -5.38%; and `O=C(c1cocn1)N1C[C@H]2CCC[C@@]2(COCc2cccnc2)C1`, with 9.63%; and `COc1ccccc1C(O)CNC(=O)NCc1csc(C)n1` (centres undefined), with 13.3%.
Regarding `CC(C(=O)NC1CC1)n1nc(-c2cccs2)cc(N)c1=O` (centres undefined), the INHIBITION worked out at 23.9%.
The value for `CN(CC1CCOCC1)C1CCCN(c2ccccn2)C1` (centres undefined) was 18.805%; that for `Cc1ccc2c(n1)N(CCN(C)C)CCN(C(=O)c1ccc[nH]1)C2` was 10.8%.
Consider `CCOc1ncccc1C(=O)N1CCCC(c2nncn2C)C1` (centres undefined), for which the INHIBITION is -98.8%.
Then `O=C(Cc1ccsc1)N1C[C@@H]2OCCN(c3cnccn3)[C@@H]2C1`, with 52.3%; and `CC(C)(C)c1cnc(CNc2cccc(Cn3cnnc3)c2)o1`, with -17.6%.
As to `Clc1cncc(NCc2cccc(OCCN3CCOCC3)c2)n1`, the INHIBITION is reported as 58.5%.
Take `CCOC(=O)C1CCN(C(=O)c2cc(Br)ccc2-n2cnnn2)CC1`: the INHIBITION was found to be 17.6%.
The value for `Cn1cnnc1C1CCN(C(=O)c2cc3c(s2)CCC3)CC1` was 9.14%; that for `CN1CCN(c2ncnc3c2CCN(S(=O)(=O)C2CC2)CC3)CC1` was 29.4%.
Then `O=C(CCc1nccs1)N1CCN(c2ccccn2)CC1`, with 51.1%; and `CN(C)S(=O)(=O)N1CCCC(c2nccnc2-c2cccc(Cl)c2)C1` (centres undefined), with 5.37%; and `O=C(NC1CCN(C2CC2)CC1)c1cn(-c2ccc(Cl)cc2)nn1`, with -6.51%.
On to `CSc1ncc(C(=O)N2CCC(O)(CN3CCOCC3)C(C)(C)C2)cn1` (centres undefined), for which the INHIBITION was found to be 40.6%.
Turning to `Cc1ccc(O)c(CNc2cccc(CN3CCN(C)CC3)c2)n1`, the INHIBITION came to 13.9%.
Then `O=S(=O)(c1cccs1)N1Cc2nc(CN3CCCC3)oc2C1`, with 67.5%.
The value for `Cc1ncc(-c2ccncc2)c(C2CCN(C(=O)c3ccco3)CC2)n1` was -21%.
Then `COc1ccc(CN2C[C@H]3CC[C@](O)(c4ccc(C)cn4)[C@H]3C2)c(F)c1`, with 27.3%; and `Cc1ccc(C(=O)N2CCC3(CC2)CC(c2cnn(C)c2)CO3)cn1` (centres undefined), with 39.2%.
For `CCC(=O)N1CCN(Cc2cc(-c3ccncc3)nn2C)CC1`, the INHIBITION is listed as 19.3%.
For `COc1cccc(CN2CCCC2c2cncc(Nc3nncs3)n2)c1` (centres undefined), the INHIBITION was found to be -29.9%.
In the case of `CSc1ccccc1CN1CCn2nc(CNC(C)=O)cc2C1`, the INHIBITION is given as 55.4%.
Then `O=C(Nc1ccc2c(ccn2CCN2CCOCC2)c1)c1ccccn1`, with -4.15%; and `CC(O)c1cccc(Nc2nc(NCCO)c3ccccc3n2)c1` (centres undefined), with 44.9%; and `CCN(C(=O)CN1CCn2c(C)nnc2C1)C1=CCCCC1`, with -6.46%.
Then `CN(C)C(=O)CN1CCC2(CCN(CC3CC3)CC2)C1=O`, with 28.4%; and `Cc1ccc(CN2C[C@H](NC(=O)c3nccn3C)[C@H]3OCCC[C@H]32)o1`, with 75.6%.
Then `Cc1nsc(N2CCN(C(=O)Nc3ccc4[nH]ccc4c3)CC2)n1`, with 25.5%; and `CC(=O)N1CCN(CC=C(C)C)CC1`, with 19.1%.
Regarding `CC(NC(=O)N(C)C1CC1)c1ccc(Oc2cccnc2)c(F)c1` (centres undefined), the INHIBITION is 37.4%.
The value for `Cc1nc(C)n(CC2CN(Cc3nc4ccccc4s3)CCO2)n1` (centres undefined) was 92.3%; that for `Cc1noc(C)c1CN1Cc2cnn(C)c2C(COCC2CC2)C1` (centres undefined) was 54.4%.
Regarding `Cn1ccc(C(=O)N2CCCC(Cc3cccc4cccnc34)C2)n1` (centres undefined), the INHIBITION was -0.371%.
Take `Cc1nn(C)c2c(NC3CCCC3)nc(C3CC3)nc12`: the INHIBITION worked out at 54.2%.
The value for `O=C(c1cccnc1O)N1CCN(Cc2ccccc2F)CC1` was 54.1%; that for `Cc1ccc2nc(C)c(C)c(C(=O)N3CCC4(CCO4)CC3)c2c1` was 33.3%.
For `Cn1cc(C(=O)N2CCSc3ccccc32)ccc1=O`, the INHIBITION is recorded as 33.8%.
For the compound `CC(C)c1nc2c(n1C)CCN(Cc1nc(-c3ccco3)no1)C2`, the INHIBITION is 7.08%.
`COc1ccc(C)cc1C(C)NCc1cccn1C` (centres undefined): the INHIBITION is on record as -40.7%.
Then `COCCC(=O)N1CCOCC2(CCN(Cc3cccs3)C2)C1` (centres undefined), with -5.31%; and `CC(C)CC(NC(=O)Nc1ccc(F)c(Cl)c1)C(=O)O` (centres undefined), with -20.3%.
Then `CC(=O)Nc1ccc(OCc2noc(C(=O)N3CCCC3)n2)cc1`, with 31.3%; and `COCC(=O)N1CCc2nc(C(=O)N(C)C)sc2CC1`, with -6.46%; and `Cc1nc2n(n1)CC(NCCC(=O)Nc1cc(C)on1)CC2` (centres undefined), with -3.2%.
Then `Cc1nc(CN2CC3(CCN(c4ncccn4)C3)CC2=O)cs1` (centres undefined), with 18.2%.
Take `Cc1cc(N(C)Cc2ncc[nH]2)nc(-c2cccnc2)n1`: the INHIBITION turned out to be -18.5%.
For `COc1ccc(CN(C)CC(O)COCc2ccccc2Cl)c(OC)c1` (centres undefined), the INHIBITION is on record as 48.2%.
Then `CCn1cc(CN(C)Cc2cnn(-c3ccc(F)cc3)c2)cn1`, with 17%.
The value for `COc1cc(C)c(CN2CCc3nc4ccsc4c(=O)n3CC2)cc1C` was 89.3%; that for `O=C(COc1cccc2c1CCC2=O)NCCOc1ccccc1` was 41.8%; that for `COc1cc(C(=O)N2CCC(Nc3cccnc3)CC2)ccc1C` was -22.1%.
The value for `COc1ccc2cc(C3CN(C(=O)COC(C)C)CCO3)ccc2c1` (centres undefined) was 69.15%; that for `CCOCC1CN(Cc2ccc(F)cc2)Cc2nn(C)cc21` (centres undefined) was 41.6%; that for `Cc1cc(N2CCC3(CCCN(CCO)C3=O)C2)nc2ccccc12` (centres undefined) was 57.2%.
On to `c1cncc(-c2noc(CNc3ncnc4c3CCNCC4)n2)c1`, for which the INHIBITION was determined as 8.74%.
The value for `CCN(CC)C1COc2c(cc(Br)c(C)c2Br)C1=O` (centres undefined) was 5.56%.
In the case of `CC(C)(CN1C[C@H](Nc2ncccn2)[C@@H](C2CC2)C1)N1CCOCC1`, the INHIBITION was 2.15%.
The value for `O=C(C1CCC2(CCN(CC3CCOCC3)CC2)O1)N1CCCC1` (centres undefined) was 1.34%; that for `Cc1cnn(CC2CCCN2CC(=O)Nc2cc(C)no2)c1` (centres undefined) was -0.219%; that for `CN1CCc2onc(Cn3cccc3)c2C1` was -7.24%.
Then `Cc1noc(C2(C)CCCN(C(=O)C(C)C)C2)n1` (centres undefined), with 12.8%.
On to `CO[C@@H]1CN(c2ccccc2)S(=O)(=O)[C@@]12CCN(C(=O)N(C)C)C2`, for which the INHIBITION was 51.7%.
Then `CN(C)CC1CN(c2cnc3ccccc3n2)CCO1` (centres undefined), with 38.8%; and `CN(Cc1nnc2n1CCC2)C(=O)c1ccc2c(c1)CCO2`, with 26.4%.
